This passage reports growth results from PubChem BioAssay (NCI).

The panel holds about 83,000 compounds, 20% with a hit somewhere; the sample as a whole holds those more often.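 Results are percent growth after 48 hours of single-concentration exposure. 100 means growth as in untreated cells, lower positive values show inhibition; negative values down to -100 show cell death.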 A number with no mark means an inactive call. Activity calls are given as the source filed them. How the source made its calls: active means growth percent below 10; inactive means the rest.

Among the test systems are SK-MEL-2 melanoma; EKVX NSCLC; SN12C renal; UO-31 renal; TK-10 renal; ACHN renal; CAKI-1 renal; A498 renal; CCRF-CEM leukemia; MOLT-4 leukemia; SR leukemia; RPMI-8226 leukemia; OVCAR-8 ovarian; OVCAR-5 ovarian; OVCAR-4 ovarian; SK-OV-3 ovarian; IGROV1 ovarian; OVCAR-3 ovarian; HS 578T breast; NCI/ADR-RES ovarian.
What all share (assay): NCI-60 one-dose screen, 48 h (100 = growth as untreated, 0 = no growth, -100 = all killed)
What all share (settings): 10 µM unless noted

Turning to `CCCCCCCCCCCCCCCCCC(=O)[O][Sn]([CH2]CCC)([CH2]CCC)[CH2]CCC`, the growth with SK-MEL-2 melanoma was -60.7% (active); in the test with EKVX NSCLC, -40.1% (active); with SN12C renal, -47.2% (active); in the test with UO-31 renal, -92.4% (active); in the test on TK-10 renal, -93.6% (active); in the test with ACHN renal, -96.8% (active). The growth in the test on CAKI-1 renal is -86.5% (active); in the test with A498 renal, -98% (active); in the test with CCRF-CEM leukemia it was 1.06% (active); with MOLT-4 leukemia it was 4.55% (active); in the test with SR leukemia, 15.8%; with RPMI-8226 leukemia, -30.8% (active). Moreover, the growth in the test with OVCAR-8 ovarian is -57% (active); in the test with OVCAR-5 ovarian it was -71.1% (active); in the test on OVCAR-4 ovarian, -98% (active); in the test with SK-OV-3 ovarian, -96.2% (active); in the test on IGROV1 ovarian it was -88.7% (active); in the test on OVCAR-3 ovarian, -100% (active). In addition, the growth in the test on HS 578T breast is -8.64% (active).
Take `CC(=O)O[C@H]1CC[C@]2(C)[C@H]3CC=C4[C@@H]5CC(C)(C)CC[C@]5(C(=O)OCC(COC(=O)C(Cl)Cl)(COC(=O)C(Cl)Cl)NC(=O)C(Cl)Cl)CC[C@@]4(C)[C@]3(C)CC[C@H]2C1(C)C`: the growth in the test on SK-MEL-2 melanoma is 77.7%; with EKVX NSCLC it was 65%; in the test on SN12C renal, 71.8%; in the test on UO-31 renal it was 62.5%; in the test on TK-10 renal it was 78.1%; with ACHN renal it was 62.4%. Besides, the growth in the test on CAKI-1 renal was 63%; in the test on A498 renal it was 93.2%; with CCRF-CEM leukemia, 64.8%; in the test on MOLT-4 leukemia, 44.9%; with SR leukemia, 60.3%; in the test on RPMI-8226 leukemia, 33.5%. For the same compound, the growth with OVCAR-8 ovarian is 68.5%; with OVCAR-5 ovarian it was 86.1%; with OVCAR-4 ovarian it was 67.6%; in the test with SK-OV-3 ovarian it was 86.1%; with IGROV1 ovarian, 89.5%; with OVCAR-3 ovarian, 67%. Moreover, the growth with HS 578T breast is 83.9%.
Regarding `CC(=O)c1ccc(N2C(=O)c3ccc(Oc4ccccc4)cc3C2=O)cc1`, the growth in the test on SK-MEL-2 melanoma is 110%; with EKVX NSCLC, 94.1%; with SN12C renal, 98.4%; with UO-31 renal, 92.5%; in the test on TK-10 renal it was 105%; in the test on ACHN renal, 107%. In addition, the growth in the test with CAKI-1 renal is 101%; with A498 renal, 91.5%; with CCRF-CEM leukemia, 134%; with MOLT-4 leukemia, 115%; in the test on SR leukemia, 119%; in the test on RPMI-8226 leukemia, 101%. Also, the growth with OVCAR-8 ovarian was 114%; in the test with OVCAR-5 ovarian, 103%; in the test on OVCAR-4 ovarian, 108%; in the test on SK-OV-3 ovarian, 108%; with IGROV1 ovarian, 108%; in the test with OVCAR-3 ovarian, 107%. Further, the growth in the test on HS 578T breast was 115%; with NCI/ADR-RES ovarian, 105%.
Take `COc1ccc(C2=NNC(c3ccc(Oc4nc5c(c(=O)n(C)c(=O)n5C)n4C)c(OC)c3)C2)cc1` (stereo not drawn): the growth in the test on SK-MEL-2 melanoma is 99.4%; with EKVX NSCLC it was 97.7%; in the test with SN12C renal, 85.2%; in the test on UO-31 renal, 81.2%; in the test with TK-10 renal, 107%; in the test on ACHN renal it was 93.7%. The growth with CAKI-1 renal was 102%; in the test with A498 renal it was 91.9%; in the test on CCRF-CEM leukemia it was 82.8%; in the test with MOLT-4 leukemia, 76%; in the test on SR leukemia, 62.7%; with RPMI-8226 leukemia, 80.4%. In addition, the growth with OVCAR-8 ovarian is 94.4%; with OVCAR-5 ovarian, 102%; in the test on OVCAR-4 ovarian, 98.1%; in the test on SK-OV-3 ovarian it was 117%; in the test with IGROV1 ovarian it was 105%; with OVCAR-3 ovarian, 108%. Besides, the values for the growth in the test with HS 578T breast and with NCI/ADR-RES ovarian were 89.4% and 87.2%, respectively.
For `Cc1ccc2c(C)c3c(ccc4ccccc43)c[n+]2c1`, the growth with SK-MEL-2 melanoma is 98.4%; with EKVX NSCLC it was 44.1%; with SN12C renal, 26.3%; in the test with UO-31 renal, 45.9%; with TK-10 renal it was 111%; with ACHN renal, 91.7%. Also, the growth in the test on CAKI-1 renal was 75.9%; in the test on A498 renal, 89.7%; in the test with CCRF-CEM leukemia it was 57.1%; with MOLT-4 leukemia, 61.3%; in the test on SR leukemia it was 58.2%; in the test on RPMI-8226 leukemia it was 47.8%. For the same compound, the growth in the test on OVCAR-8 ovarian is 52.5%; with OVCAR-5 ovarian, 90.3%; in the test with OVCAR-4 ovarian it was 56.3%; with SK-OV-3 ovarian, 83.8%; in the test on IGROV1 ovarian it was 60.6%; with OVCAR-3 ovarian, 53.2%. For the same compound, the results for the growth in the test with HS 578T breast and in the test on NCI/ADR-RES ovarian were 77.8% and 95.9%, respectively.
Take `CN1CCC2(CC1)N=C(SCC(=O)Nc1cnc3ccccc3c1)C(c1ccc(Br)cc1)=N2`: the growth was -31.2% (active) in the test with SK-MEL-2 melanoma; 37.9% with EKVX NSCLC; 31.1% with SN12C renal; -12.5% (active) with UO-31 renal; 30.1% in the test with TK-10 renal; 5.39% (active) in the test with ACHN renal. In addition, the growth is 8.73% (active) in the test with CAKI-1 renal; 44.6% in the test with A498 renal; 4.53% (active) in the test with CCRF-CEM leukemia; 1.51% (active) with MOLT-4 leukemia; -27% (active) with SR leukemia; -7.88% (active) with RPMI-8226 leukemia. The growth in the test with OVCAR-8 ovarian is 19.9%; in the test with OVCAR-5 ovarian, 67.7%; with OVCAR-4 ovarian it was 65.8%; with SK-OV-3 ovarian it was 54.9%; in the test on IGROV1 ovarian, 16.2%; in the test with OVCAR-3 ovarian, 35.4%. The growth was 24% in the test with HS 578T breast and 29.6% with NCI/ADR-RES ovarian.
For `Clc1cccc(CNc2c3ccccc3nc3ccccc23)c1`, the growth with SK-MEL-2 melanoma was 77.3%; in the test with EKVX NSCLC, 27.2%; in the test with SN12C renal it was 23.6%; with UO-31 renal, 16%; in the test with TK-10 renal, 52.1%; in the test on ACHN renal, 15.7%. In addition, the growth in the test with CAKI-1 renal is 28.2%; in the test on A498 renal it was -3.08% (active); with CCRF-CEM leukemia it was 18.1%; with MOLT-4 leukemia it was 1.13% (active); in the test on SR leukemia it was -3.9% (active); in the test with RPMI-8226 leukemia it was -23.5% (active). Moreover, the growth in the test on OVCAR-8 ovarian is 31.1%; in the test on OVCAR-5 ovarian it was 32.4%; in the test with OVCAR-4 ovarian, 18.8%; in the test with SK-OV-3 ovarian, 63.9%; in the test on IGROV1 ovarian, 16.5%; in the test on OVCAR-3 ovarian, 57.7%. Moreover, the growth in the test with HS 578T breast was 53.7%; with NCI/ADR-RES ovarian it was 26.3%.
For `Cc1cc(-c2ccccc2)on1`, the growth with SK-MEL-2 melanoma was 107%; in the test on EKVX NSCLC, 103%; in the test on SN12C renal, 103%; with UO-31 renal, 82.5%; with TK-10 renal it was 110%; with ACHN renal, 103%. Further, the growth with CAKI-1 renal is 98.2%; in the test with A498 renal, 126%; in the test with CCRF-CEM leukemia, 97.8%; in the test with MOLT-4 leukemia it was 92.4%; in the test on SR leukemia, 87.3%; in the test with RPMI-8226 leukemia, 108%. The growth is 106% in the test with OVCAR-8 ovarian; 106% in the test on OVCAR-5 ovarian; 102% with OVCAR-4 ovarian; 93.1% in the test on SK-OV-3 ovarian; 98.1% in the test on IGROV1 ovarian; 112% in the test on OVCAR-3 ovarian. The growth with HS 578T breast was 104%; in the test on NCI/ADR-RES ovarian, 105%.
